# Data reported in the supplement of paper PMC13172266.
# Where a name gives a salt, the structure may show the parent alone.
# What was measured:
# Experiment in all cases: cell proliferation relative to vehicle (% of vehicle); higher = less growth inhibition
# Conditions in all cases: 72 h
# [1] = system: U2932 TK216-resistant clone 2
# Outline: (§1)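 A targeted inhibitor library of 348 compounds was tested on the ABC-DLBCL line U2932, both parental and two clones made resistant to an ETS-targeting agent by repeated exposure over almost a year. Cells were grown at 37°C and 5% CO2 in medium with 10% FBS, then treated at 500 nM or 50 nM for 72 h. MTT was added for 4 h, stopped with 25% SDS, and absorbance was read on a Cytation 3. Proliferation is reported as percent of proliferating cells relative to vehicle (DMSO).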
# [2] = system: U2932 TK216-resistant clone 3
# Outline: as §1
# U2932 parental = system: U2932 parental
# Outline: as §1
Structure (SMILES),cell proliferation ([1]; 50 nM),cell proliferation ([1]; 500 nM),cell proliferation ([2]; 50 nM),cell proliferation ([2]; 500 nM),cell proliferation (U2932 parental; 50 nM),cell proliferation (U2932 parental; 500 nM)
CC1(C)CNc2cc(NC(=O)c3cccnc3NCc3ccncc3)ccc21 [Motesanib Diphosphate (AMG-706)],103,97.7,104,87.8,97.4,93.9
C[C@@H]1CC(=O)c2c(ccc3c2C(=O)c2cccc(O)c2C3=O)C1,102,98.5,104,92.5,87.5,97
CNC(=O)c1ccccc1Sc1ccc2c(/C=C/c3ccccn3)n[nH]c2c1 [Axitinib],110,92.8,102,92.8,95.6,87.4
Cn1nnc2c(C(N)=O)ncn2c1=O [Temozolomide],110,110,107,100,98.8,96.5
O=C(Nc1c[nH]nc1-c1nc2ccc(CN3CCOCC3)cc2[nH]1)NC1CC1,90.5,67.5,75.8,60.1,69.3,54.2
Cc1cc(CS(=O)(=O)c2ccccc2)cc(OCc2ccc(CN3CCC[C@@H]3CO)cc2)c1,105,90.6,106,97.9,97.2,107
COc1ccc(C2=N[C@@H](c3ccc(Cl)cc3)[C@@H](c3ccc(Cl)cc3)N2C(=O)N2CCNC(=O)C2)c(OC(C)C)c1 [Nutlin-3a],110,102,99.8,99.2,104,104
NC(=O)c1ccc(I)c([N+](=O)[O-])c1 [Iniparib (BSI-201)],107,98.2,105,103,97,102
Cn1cnc([N+](=O)[O-])c1Sc1ncnc2[nH]cnc12 [Azathioprine],100,98.4,103,103,97.5,103
COc1cc(-c2cc(-c3ccc(N4CCNCC4)cc3)cnc2C)cc(OC)c1OC,99.7,88.1,107,88.5,104,96.6
COc1nc(C)cnc1NS(=O)(=O)c1cccnc1-c1ccc(-c2nnco2)cc1 [Zibotentan (ZD4054)],95.1,104,106,102,97.2,95.2
C[C@]1(c2nc3c(C(N)=O)cccc3[nH]2)CCCN1 [Veliparib (ABT-888)],90.3,91.5,98.8,80.8,87,96.6
CC(C)(C#N)c1cc(Cn2cncn2)cc(C(C)(C)C#N)c1 [Anastrozole],99.8,108,103,101,105,96.7
O=C(O)c1ccc(O)c2ncccc12,104,107,101,99.2,106,105
Cc1c(CN2CCN(C(=O)[C@H](C)O)CC2)sc2c(N3CCOCC3)nc(-c3cnc(N)nc3)nc12,79.4,32,82.1,40.6,85,33.4
COC(=O)c1ccc2c(c1)NC(=O)/C2=C(\Nc1ccc(N(C)C(=O)CN2CCN(C)CC2)cc1)c1ccccc1 [Nintedanib (BIBF 1120)],105,94.8,93.4,81.7,102,96.6
CCCCNc1ncc2c(-c3ccc(CN4CCN(C)CC4)cc3)cn([C@H]3CC[C@H](O)CC3)c2n1,95.5,71.1,92,65.6,91.3,62.7
Nc1nc(Nc2ccc(S(N)(=O)=O)cc2)nn1C(=O)c1c(F)cccc1F,103,85.3,102,78.1,98.8,87.7
O=C(O)C1(C(=O)O)CCC1.[NH2-].[NH2-].[Pt+2] [Carboplatin],99.7,104,90.2,99.1,104,95.3
COc1cc2c(cc1O)CC[C@@H]1[C@@H]2CC[C@]2(C)[C@@H](O)CC[C@@H]12 [2-Methoxyestradiol (2-MeOE2)],105,102,103,83.4,99.8,54
Cc1ccc(-c2cc(C(F)(F)F)nn2-c2ccc(S(N)(=O)=O)cc2)cc1 [Celecoxib],99.8,95.6,104,98.7,101,100
CCCCC(C=O)NC(=O)C(CC(C)C)NC(=O)C(CC(C)C)NC(C)=O (stereo not drawn),107,12.7,106,24.2,103,39.6
Nc1nccc2c1ncn2C1C=C(CO)C(O)C1O (stereo not drawn) [3-Deazaneplanocin A (DZNeP)],103,86.2,102,82.1,98.1,81.5
Nc1ncn([C@H]2C[C@H](O)[C@@H](CO)O2)c(=O)n1 [Decitabine],72.5,59.1,92.9,78.3,85.1,73.1

Structure (SMILES),cell proliferation ([1]; 50 nM),cell proliferation ([1]; 500 nM),cell proliferation ([2]; 50 nM),cell proliferation ([2]; 500 nM),cell proliferation (U2932 parental; 50 nM),cell proliferation (U2932 parental; 500 nM)
COCC[n+]1c2c(n(Cc3cnccn3)c1C)C(=O)c1ccccc1C2=O [YM155 (Sepantronium Bromide)],-0.426,-1.48,-1.12,-4.35,0.598,-3.81
CC1(C)CC[C@]2(NC(=O)C(C)(F)F)CC[C@]3(C)[C@H](C(=O)C=C4[C@@]5(C)C=C(C#N)C(=O)C(C)(C)[C@@H]5CC[C@]43C)[C@@H]2C1 [Omaveloxolone (RTA-408)],95.5,10,103,23.8,93.8,14.7
O=C(O)c1ccc(-c2c[nH]c3ncc(-c4ccccc4)cc23)cc1C1CCCC1,107,100,97.4,105,105,107
C=CCc1ccc(O)c(-c2ccc(O)c(CC=C)c2)c1 [Honokiol],108,111,104,102,100,106
CC[C@]1(O)C[C@H]2CN(CCc3c([nH]c4ccccc34)[C@@](C(=O)OC)(c3cc4c(cc3OC)N(C=O)[C@H]3[C@@](O)(C(=O)OC)[C@H](OC(C)=O)[C@]5(CC)C=CCN6CC[C@]43[C@@H]65)C2)C1 [Vincristine sulfate],9.22,10,7.89,9.97,10.4,13.4
Nc1ccn([C@@H]2O[C@H](CO)[C@@H](O)C2(F)F)c(=O)n1 [Gemcitabine],15.3,14.9,20.1,19.1,12.5,14.6
c1cc(-c2cnn3cc(-c4ccc(OCCN5CCCCC5)cc4)cnc23)ccn1 [Dorsomorphin 2HCl],113,98,119,108,110,98.3
CC(C)NCCCn1c(Sc2cc3c(cc2I)OCO3)nc2c(N)ncnc21,113,6.42,105,31.6,112,6.73
COc1ccc(-c2ccc3ncc4c(c3c2)n(-c2ccc(N3CCNCC3)c(C(F)(F)F)c2)c(=O)n4C)cn1,15.8,-0.777,30.9,0.399,19.7,1.95
NCC(=O)Nc1ccc(-n2nc(C(F)(F)F)cc2-c2ccc3c(ccc4ccccc43)c2)cc1,99.6,84.6,95.3,72.8,96.2,82.4
Cc1cc(NC(=O)c2cccc(NC(=O)/C=C/CN(C)C)c2)ccc1Nc1nccc(-c2cccnc2)n1,99.5,106,108,116,96.8,103
S=C(NCc1ccc2c(c1)OCO2)N1CCN(c2ncnc3c2oc2ccccc23)CC1 [Amuvatinib (MP-470)],102,109,107,104,100,101
CNC(=O)c1cccc(-c2ccc3c(N4CCOC[C@@H]4C)nc(N4CCOC[C@@H]4C)nc3n2)c1,102,52.9,93.8,55.6,91.7,46.4
CN(NC(=O)CC(=O)NN(C)C(=S)c1ccccc1)C(=S)c1ccccc1 [Elesclomol (STA-4783)],0.164,-0.212,-0.901,-3.67,0.103,-1.37
O=S(=O)(O)CCS [Mesna],110,116,101,103,95.4,103
CCc1nc(-c2cccc(C)c2)c(-c2ccnc(NC(=O)c3ccccc3)c2)s1,103,97.7,98.4,103,104,101
CCOC(=O)c1[nH]c2cc(Cl)ccc2c1C(C(=O)NC(C)(C)C)N(C=O)Cc1ccc(Cl)cc1 (stereo not drawn),106,92.2,103,95.6,97.7,93.4
CO[C@@H](C(=O)N1Cc2[nH]nc(NC(=O)c3ccc(N4CCN(C)CC4)cc3)c2C1)c1ccccc1,97.2,84,77.8,71.7,71.8,69.5
Cn1cc(/C=C2\C(=O)Nc3cccnc32)c2ccccc21,102,105,106,105,97.2,90
CC(C)CCN1c2nc(Nc3cc(F)c(O)c(F)c3)ncc2N(C)C(=O)C1C (stereo not drawn),114,99.9,106,91.3,105,97.3
Cc1[nH]c2ccccc2c1CCNCc1ccc(/C=C/C(=O)NO)cc1 [Panobinostat (LBH589)],14.9,4.33,12.9,11.5,9.5,0.518
COc1ccc(C(=O)C2CCN(CC(=O)N(Cc3nc4c(c(=O)[nH]3)COCC4)CC3CC3)CC2)cc1,99.7,95.3,92.2,93.6,97.7,97.5
Cc1c(NC(=O)OC[C@@H]2COCCN2)cn2ncnc(Nc3ccc4c(cnn4Cc4cccc(F)c4)c3)c12,100,80.4,98.1,71.9,97.2,81.6
NC(=O)NO [Hydroxyurea],103,94.7,102,103,92.2,97.8
